# Test results as given in PubChem BioAssay (Tox21).
# Records with an inconclusive call do not appear. Where a call stands in place of a potency, no number is given. Active and inactive are the calls of the source. Calls follow the shape of the dose curve; as a rule, active = well fitted cell-killing curve with a large enough effect in the repeat runs; inconclusive = weak or mixed curves, or effect the other way; inactive = flat fitted curve, though single readings scatter.
# Test: qHTS RealTime-Glo MT Cell Viability Assay in HepG2 cells - 40 hour (AID 1224870); also: nearly all actives have a fitted effect of over 50% in size
# Conditions: RealTime-Glo luminescence; series mostly up to 76.8 µM
# From the text: National Center for Advancing Translational Sciences [NCATS]
# NIH Chemical Genomics Center [NCGC]
# U.S. Environmental Protection Agency [EPA]
# National Institutes of Environmental Health Sciences [NIEHS]
# National Toxicology Program [NTP]
# U.S. Food and Drug Administration [FDA]
# Measure of cell viability is critical in the cell-base assay. Analysis of cell viability is necessary for the characterization of cell responses to cytotoxic drugs and environmental stress. A RealTime-Glo MT Cell Viability Assay to monitor cell viability in real time of continues cell culture during 40 hours of compound treatment was used to screen Tox21 10K library compounds in HepG2 cells. The RealTime-Glo MT Cell Viability Assay is a nonlytic, homogeneous, bioluminescent method to measure cell viability in real time using a simple, plate-based method. The assay involves adding NanoLuc luciferase and a cell-permeant prosubstrate to cells in culture. Viable cells reduce the proprietary prosubstrate to generate a substrate for NanoLuc luciferase. This substrate diffuses from cells into the surrounding culture medium, where it is rapidly used by the NanoLuc Enzyme to produce a luminescent signal. The signal correlates with the number of viable cells, making the assay well suited for cytotoxicity studies.
# Tox21 Assay Protocol Summary:
# The mixture of HepG2 cell suspension and reagents were dispensed at 600cells/6 ul/well in 1536-well tissue culture treated black solid bottom plates using a Multidrop dispenser. After the assay plates were incubated at a 37 C/5% CO2 incubator for 5 hours, 23 nL of compounds dissolved in DMSO, positive and negative controls was transferred to the assay plate by a pintool work station. The plates were incubated at 37 C for 40 hours. The luminescence intensity were measured at 0h, 8h, 16h, 24h, 32h and 40h time points using ViewLux plate reader during compound treatment.
# Potency is read from the fitted curve at half-maximal effect.
row,Structure (SMILES),Potency
1,C=CC(=C)C,inactive
2,CC1(C)[C@H](/C=C2\CCSC2=O)[C@@H]1C(=O)OCc1coc(Cc2ccccc2)c1,inactive
3,[Cl-].[Cl-].[Sn+2],inactive
4,Cc1ccc2cc3c(ccc4ccccc43)c3c2c1CC3,inactive
5,COC(=O)/C=C(\C)OP(=O)(OC)OC,inactive
6,CCN(CC)CCc1c[nH]c2ccccc12,inactive
7,CC(=O)O.CC(=O)O.CC(=O)O.CC(=O)O.CC(=O)O.CC(=O)O.CC(=O)O.O.O.[Cr].[Cr].[Cr],inactive
8,Oc1cccc(Cl)c1Cl,inactive
9,Nc1nc(N)c(N)c(N)n1,inactive
10,CCC[CH2][Sn]([CH2]CCC)([CH2]CCC)[CH2]CCC,4.9 µM (active)
11,Cc1ccc([N+](=O)[O-])[c]2c1[O][Hg]2,3.01 µM (active)
12,Fc1ccc(C(OCCN2CCN(CCCc3ccccc3)CC2)c2ccc(F)cc2)cc1,26.8 µM (active)
13,O=C(O)CCCCCCNC1c2ccccc2CCc2ccccc21,inactive
14,N#CSCc1ccccc1,inactive
15,CC(C)=CCN1CC[C@@]2(C)c3cc(O)ccc3C[C@@H]1[C@@H]2C,inactive
16,Clc1ccc(C(c2ccc(Cl)cc2)C(Cl)Cl)cc1,inactive
17,Brc1cccc(-c2ccccc2)c1,inactive
18,O=C(CCCCl)c1ccc(F)cc1,inactive
19,[O]=[Cr][O][Cr]=[O],inactive
20,CC[C@H](C)[C@H]1O[C@]2(C=C[C@@H]1C)C[C@@H]1C[C@@H](C/C=C(\C)[C@@H](O[C@H]3C[C@H](OC)[C@@H](O[C@H]4C[C@H](OC)[C@@H](NC)[C@H](C)O4)[C@H](C)O3)[C@@H](C)/C=C/C=C3\CO[C@@H]4[C@H](O)C(C)=C[C@@H](C(=O)O1)[C@]34O)O2,9.77 µM (active)

row,Structure (SMILES),Potency
1,CCC1(CC)C(=O)N=C(O)NC1=O,inactive
2,CC1CCCC1,inactive
3,CCOC(=O)Cc1ccccc1,inactive
4,[Cl-].[Cl-].[Cl-].[Yb+3],inactive
5,C=CCBr,inactive
6,CSC1=N[C@@](C)(c2ccccc2)C(=O)N1Nc1ccccc1,inactive
7,C[C@]12C/C(=C/O)C(=O)C[C@@H]1CC[C@@H]1[C@@H]2CC[C@@]2(C)[C@H]1CC[C@]2(C)O,inactive
8,O=[N+]([O-])c1cc(C(F)(F)F)c(Cl)c([N+](=O)[O-])c1Nc1ncc(C(F)(F)F)cc1Cl,11 µM (active)
9,C=CC(=O)[O][Sn]([CH2]CCC)([CH2]CCC)[CH2]CCC,0.389 µM (active)
10,COC(=O)N(OC)c1ccccc1COc1ccn(-c2ccc(Cl)cc2)n1,inactive
11,COC(=O)c1ccccc1S(=O)(=O)NC(=O)Nc1nc(C)nc(OC)n1,inactive
12,CCCCn1cc[n+](C)c1 (tested in a mixture with another compound),inactive
13,Nc1ccc(Cl)cc1C(=O)c1ccccc1F,inactive
14,O=C(O)[C@H](O)[C@@H](O)C(=O)O,inactive
15,Nc1cc(Cl)ccc1Cl,inactive
16,CCCC[N+]1(C)CCCC1 (tested in a mixture with another compound),inactive
17,CCc1cccc(C)c1N(C(=O)CCl)[C@@H](C)COC,inactive
18,Cc1c([N+](=O)[O-])c(C)c([N+](=O)[O-])c(C(C)(C)C)c1[N+](=O)[O-],inactive
19,CC1(C)C(C=C(Cl)Cl)C1C(=O)OC(C#N)c1ccc(F)c(Oc2ccccc2)c1 (stereo not given),inactive
20,COP(=S)(NC(C)C)Oc1ccc(C)cc1[N+](=O)[O-] (stereo not given),inactive
